SMILES strings stand for the structures. For part of these data: Potency and affinity values are given separately.

Holding throughout (set-up): scale not given: direction of the effect not stated beside the values
Assay [1] deals with Protein translocase subunit SecA (Escherichia coli (strain K12)) (UniProt P10408). The assay can be described thus: Assay to Identify E. coli SecA ATPase Inhibitors. The settings on record: 30 µM. It is filed as functional.
Assay [2] addresses T1, Ubiquitin-activating enzyme e1, putative (Leishmania donovani (strain BPK282A1)) (UniProt E9BSI1).
T1 sequence (whole entry): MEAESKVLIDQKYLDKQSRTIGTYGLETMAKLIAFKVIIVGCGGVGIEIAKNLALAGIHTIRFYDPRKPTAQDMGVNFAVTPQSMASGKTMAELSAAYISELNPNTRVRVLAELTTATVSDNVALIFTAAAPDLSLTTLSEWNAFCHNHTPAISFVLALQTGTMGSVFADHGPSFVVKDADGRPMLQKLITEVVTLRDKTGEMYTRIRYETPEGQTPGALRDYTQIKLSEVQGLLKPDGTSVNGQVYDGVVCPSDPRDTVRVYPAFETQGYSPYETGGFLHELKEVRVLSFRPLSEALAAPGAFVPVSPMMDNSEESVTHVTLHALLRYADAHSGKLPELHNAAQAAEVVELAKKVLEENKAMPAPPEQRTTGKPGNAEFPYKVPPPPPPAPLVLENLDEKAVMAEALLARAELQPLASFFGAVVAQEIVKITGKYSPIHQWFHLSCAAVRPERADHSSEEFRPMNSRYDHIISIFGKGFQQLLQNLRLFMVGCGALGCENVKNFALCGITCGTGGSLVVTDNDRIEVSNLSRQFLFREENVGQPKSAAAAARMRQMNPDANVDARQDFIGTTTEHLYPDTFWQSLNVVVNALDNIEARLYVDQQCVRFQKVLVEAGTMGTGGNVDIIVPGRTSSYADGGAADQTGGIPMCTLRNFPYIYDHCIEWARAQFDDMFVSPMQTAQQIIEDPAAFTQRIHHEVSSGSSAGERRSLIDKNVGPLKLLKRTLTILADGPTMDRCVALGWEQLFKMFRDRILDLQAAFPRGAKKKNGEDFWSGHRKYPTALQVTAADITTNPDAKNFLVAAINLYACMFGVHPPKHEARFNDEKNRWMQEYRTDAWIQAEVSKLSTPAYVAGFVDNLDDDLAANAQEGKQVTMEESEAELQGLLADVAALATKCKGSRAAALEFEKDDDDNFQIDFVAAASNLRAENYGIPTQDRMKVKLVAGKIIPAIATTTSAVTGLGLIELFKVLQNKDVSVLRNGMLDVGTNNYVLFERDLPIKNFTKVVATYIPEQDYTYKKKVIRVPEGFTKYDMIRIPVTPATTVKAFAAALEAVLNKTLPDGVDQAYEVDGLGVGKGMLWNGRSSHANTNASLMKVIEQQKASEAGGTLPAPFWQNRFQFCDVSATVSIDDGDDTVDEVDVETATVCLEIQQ
The assay can be described thus: Leishmania donovani Ubiquitin Activating Enzyme (LdE1). It is filed as functional. The settings on record: 30 µM.

Assay [3] has as its target Sialic acid-binding Ig-like lectin 9 (Homo sapiens) (UniProt Q9Y336). In words: Hs-Siglec9 ALPHAscreen SOP 20170721. The settings on record: 10 µM. On the technique in general: Bead proximity is the source of the signal in Alpha formats.
The test system of a further assay is Trypanosoma cruzi. In words: Trypanosoma cruzi phosphomannomutase and mannose-1-phosphate guanylyltransferase assay. The following applies: 10 µM. It is filed as functional.
The target in assay [4] is T2, Arginase-2, mitochondrial (Homo sapiens) (UniProt P78540).
T2 sequence (whole entry): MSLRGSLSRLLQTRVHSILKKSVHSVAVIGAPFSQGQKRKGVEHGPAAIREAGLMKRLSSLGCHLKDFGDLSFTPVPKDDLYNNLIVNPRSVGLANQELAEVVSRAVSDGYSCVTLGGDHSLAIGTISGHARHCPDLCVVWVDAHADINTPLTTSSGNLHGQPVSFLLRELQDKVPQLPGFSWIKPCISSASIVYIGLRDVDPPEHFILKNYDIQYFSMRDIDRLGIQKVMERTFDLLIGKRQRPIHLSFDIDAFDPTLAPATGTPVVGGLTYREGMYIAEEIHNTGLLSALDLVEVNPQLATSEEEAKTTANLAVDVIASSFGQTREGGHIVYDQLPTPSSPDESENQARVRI
In words: in vitro enzyme assay to detect the production of urea directly proportional to the activity of Arginase II. Further: in the data most compounds retested in dose-response had high values. It is filed as functional. The following applies: 33.3 µM.

The target in assay [5] is T3, Proteasome subunit beta (Trypanosoma cruzi) (UniProt O96673).
T3 sequence (whole entry): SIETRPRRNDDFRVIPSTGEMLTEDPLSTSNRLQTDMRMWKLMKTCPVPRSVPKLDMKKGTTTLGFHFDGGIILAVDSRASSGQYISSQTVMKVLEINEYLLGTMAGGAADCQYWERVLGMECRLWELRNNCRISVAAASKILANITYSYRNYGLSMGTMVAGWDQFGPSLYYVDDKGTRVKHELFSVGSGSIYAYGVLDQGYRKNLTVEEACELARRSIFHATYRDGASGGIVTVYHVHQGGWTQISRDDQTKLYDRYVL
In words: Trypanosoma cruzi proteasome chymotrypsin-like activity (TcProtChymo) assay. Further: in the data most compounds retested in dose-response had high values. It is filed as functional. The settings on record: 9.37 µM.

The species entered for the next assay is Homo sapiens. In words: To identify inhibition of the IFN signalling (Jak-Stat) pathway via expression of an eGFP reporter gene under the control of an IFN-stimulated response element (ISRE) containing MxA promoter. It is filed as functional. The settings on record: 30 µM. (In general: In a reporter assay the amount or activity of a reporter protein is the signal.)

In assay [6] the target is T4, Tyrosyl-tRNA synthetase, putative (Trypanosoma cruzi (strain CL Brener)) (UniProt Q4DSP6).
T4 sequence (whole entry): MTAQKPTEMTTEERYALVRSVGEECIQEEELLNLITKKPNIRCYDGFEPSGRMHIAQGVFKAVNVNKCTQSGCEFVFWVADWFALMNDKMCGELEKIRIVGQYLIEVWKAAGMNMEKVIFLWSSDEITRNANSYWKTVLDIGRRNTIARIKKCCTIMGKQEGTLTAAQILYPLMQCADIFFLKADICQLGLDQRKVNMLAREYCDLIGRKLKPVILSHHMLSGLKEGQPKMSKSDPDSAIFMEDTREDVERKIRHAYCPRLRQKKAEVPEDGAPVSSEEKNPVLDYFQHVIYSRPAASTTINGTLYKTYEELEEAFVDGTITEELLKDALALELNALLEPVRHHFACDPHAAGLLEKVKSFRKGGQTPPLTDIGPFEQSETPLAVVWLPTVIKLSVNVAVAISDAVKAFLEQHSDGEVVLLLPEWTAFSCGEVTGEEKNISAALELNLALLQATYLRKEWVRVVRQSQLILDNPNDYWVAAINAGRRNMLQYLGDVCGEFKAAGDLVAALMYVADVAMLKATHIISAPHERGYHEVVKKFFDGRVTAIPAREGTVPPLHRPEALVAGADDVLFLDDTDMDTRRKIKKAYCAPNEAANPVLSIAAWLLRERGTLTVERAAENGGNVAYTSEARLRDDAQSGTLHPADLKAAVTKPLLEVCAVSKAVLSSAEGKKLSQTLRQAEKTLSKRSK
In words: Trypanosoma cruzi tyrosyl tRNA synthetase (TcYRS) _High Tyrosine SOP. Further: in the data most compounds retested in dose-response had high values. It is filed as functional. The following applies: 30 µM.

Assay [7] addresses T4, Tyrosyl-tRNA synthetase, putative (Trypanosoma cruzi (strain CL Brener)). In words: Trypanosoma cruzi tyrosyl tRNA synthetase (TcYRS) SOP. It is filed as functional. The settings on record: 30 µM.
The target in assay [8] is Chromo domain-containing protein 1 (Saccharomyces cerevisiae (strain ATCC 204508 / S288c) (Baker's yeast)) (UniProt P32657). In words: ScCHD-1 Enzyme Inhibition Assay. Further: in the data most compounds retested in dose-response had high values. It is filed as functional. The settings on record: 30 µM.
Sequence of Chromo domain-containing protein 1 (Saccharomyces cerevisiae (strain ATCC 204508 / S288c) (Baker's yeast)) (P32657 whole entry, the tested form may be a part): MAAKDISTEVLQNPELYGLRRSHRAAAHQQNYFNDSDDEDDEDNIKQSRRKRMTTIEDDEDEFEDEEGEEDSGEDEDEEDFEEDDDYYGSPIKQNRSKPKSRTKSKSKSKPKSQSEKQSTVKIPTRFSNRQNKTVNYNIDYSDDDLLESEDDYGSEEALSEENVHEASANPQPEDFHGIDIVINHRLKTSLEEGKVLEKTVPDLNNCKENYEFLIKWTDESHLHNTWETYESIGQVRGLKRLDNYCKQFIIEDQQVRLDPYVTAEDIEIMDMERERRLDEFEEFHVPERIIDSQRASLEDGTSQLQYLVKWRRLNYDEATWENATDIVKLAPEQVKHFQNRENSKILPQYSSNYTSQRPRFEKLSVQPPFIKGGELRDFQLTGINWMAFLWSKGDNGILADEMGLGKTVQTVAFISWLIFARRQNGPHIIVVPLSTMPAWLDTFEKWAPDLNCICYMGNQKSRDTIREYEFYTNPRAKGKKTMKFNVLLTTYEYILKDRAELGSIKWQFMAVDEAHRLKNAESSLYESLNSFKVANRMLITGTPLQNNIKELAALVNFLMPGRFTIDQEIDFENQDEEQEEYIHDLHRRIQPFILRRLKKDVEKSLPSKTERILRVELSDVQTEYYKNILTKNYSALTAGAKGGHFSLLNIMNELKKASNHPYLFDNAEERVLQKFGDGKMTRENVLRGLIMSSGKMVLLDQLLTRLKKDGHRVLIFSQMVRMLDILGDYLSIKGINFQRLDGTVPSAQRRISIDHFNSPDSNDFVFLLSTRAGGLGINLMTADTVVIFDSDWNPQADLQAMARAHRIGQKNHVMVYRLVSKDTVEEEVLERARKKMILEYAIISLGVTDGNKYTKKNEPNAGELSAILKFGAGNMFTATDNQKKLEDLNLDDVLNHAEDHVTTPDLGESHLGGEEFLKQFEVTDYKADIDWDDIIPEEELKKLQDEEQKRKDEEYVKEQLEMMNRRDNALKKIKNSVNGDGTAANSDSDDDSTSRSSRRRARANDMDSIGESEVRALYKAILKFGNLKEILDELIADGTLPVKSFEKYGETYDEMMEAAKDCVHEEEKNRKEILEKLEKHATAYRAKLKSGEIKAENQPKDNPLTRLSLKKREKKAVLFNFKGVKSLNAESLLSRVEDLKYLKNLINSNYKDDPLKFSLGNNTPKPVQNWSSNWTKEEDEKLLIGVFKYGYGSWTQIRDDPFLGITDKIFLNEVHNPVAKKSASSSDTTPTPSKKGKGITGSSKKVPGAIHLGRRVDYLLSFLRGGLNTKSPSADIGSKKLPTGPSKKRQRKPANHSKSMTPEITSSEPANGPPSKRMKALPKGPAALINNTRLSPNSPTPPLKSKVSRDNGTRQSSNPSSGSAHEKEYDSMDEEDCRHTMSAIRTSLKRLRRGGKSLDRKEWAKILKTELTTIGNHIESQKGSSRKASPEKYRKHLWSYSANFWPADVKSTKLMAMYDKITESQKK

Sequence of Sialic acid-binding Ig-like lectin 9 (Homo sapiens) (Q9Y336 whole entry): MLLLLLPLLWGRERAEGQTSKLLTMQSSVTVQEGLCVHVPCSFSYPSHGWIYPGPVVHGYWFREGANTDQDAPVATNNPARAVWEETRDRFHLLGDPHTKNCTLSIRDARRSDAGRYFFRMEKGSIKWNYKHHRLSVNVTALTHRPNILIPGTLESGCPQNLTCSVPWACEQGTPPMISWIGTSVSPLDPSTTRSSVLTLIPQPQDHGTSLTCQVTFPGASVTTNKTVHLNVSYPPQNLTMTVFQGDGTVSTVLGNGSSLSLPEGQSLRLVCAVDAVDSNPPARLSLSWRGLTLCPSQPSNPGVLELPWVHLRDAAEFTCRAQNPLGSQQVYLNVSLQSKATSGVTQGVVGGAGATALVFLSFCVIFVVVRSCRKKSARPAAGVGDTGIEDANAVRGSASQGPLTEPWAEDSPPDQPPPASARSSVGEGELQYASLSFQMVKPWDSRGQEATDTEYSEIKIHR
Sequence of Protein translocase subunit SecA (Escherichia coli (strain K12)) (P10408 whole entry): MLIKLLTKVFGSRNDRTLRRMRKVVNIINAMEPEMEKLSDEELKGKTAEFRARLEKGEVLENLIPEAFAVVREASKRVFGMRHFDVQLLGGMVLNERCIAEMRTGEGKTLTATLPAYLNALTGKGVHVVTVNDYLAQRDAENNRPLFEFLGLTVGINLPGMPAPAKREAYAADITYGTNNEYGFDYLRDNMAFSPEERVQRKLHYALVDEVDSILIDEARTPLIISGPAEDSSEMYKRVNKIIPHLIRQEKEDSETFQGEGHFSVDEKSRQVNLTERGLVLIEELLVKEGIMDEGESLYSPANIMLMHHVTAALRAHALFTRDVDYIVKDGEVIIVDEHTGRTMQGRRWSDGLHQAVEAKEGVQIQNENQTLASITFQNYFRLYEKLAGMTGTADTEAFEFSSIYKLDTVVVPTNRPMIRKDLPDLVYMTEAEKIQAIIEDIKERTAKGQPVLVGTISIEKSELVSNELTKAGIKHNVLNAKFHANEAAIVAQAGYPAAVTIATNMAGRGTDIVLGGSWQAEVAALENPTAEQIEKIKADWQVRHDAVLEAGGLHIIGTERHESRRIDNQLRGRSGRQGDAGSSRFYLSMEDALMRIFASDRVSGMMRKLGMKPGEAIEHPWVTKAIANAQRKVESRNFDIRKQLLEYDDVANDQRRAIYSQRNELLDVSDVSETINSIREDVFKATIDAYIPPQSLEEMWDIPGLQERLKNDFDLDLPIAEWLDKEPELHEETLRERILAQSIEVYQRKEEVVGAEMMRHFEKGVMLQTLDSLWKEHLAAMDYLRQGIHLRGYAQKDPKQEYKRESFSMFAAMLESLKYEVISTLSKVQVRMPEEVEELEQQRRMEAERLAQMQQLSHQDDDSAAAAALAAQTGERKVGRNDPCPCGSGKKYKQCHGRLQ

For the molecule `CCc1ccc(O)c(C(=O)NC2CCN(S(=O)(=O)CC)CC2)c1`, the Percent Effect was -6.37% in assay [1]; 17.9% in assay [2]; -17.5% in assay [3]; 5.35% in the assay on Trypanosoma cruzi; -4.92% in assay [4]; 10.2% in assay [5]. Further, the Percent Effect in the assay listed under Homo sapiens is 20.5%; in assay [6], 1.44%; in [7] it was 22.9%; in [8] it was -10.9%.

Take `NC(=O)C1CCN(C(=O)c2cccc(OCc3cscn3)c2)CC1`: the Percent Effect in assay [1] was -1.56%; in assay [2], 10.3%; in assay [3] it was -4.08%; in the assay with Trypanosoma cruzi, -3.1%; in assay [4], 5.33%; in assay [5], 5.89%. Moreover, the Percent Effect was 26.4% in the assay listed under Homo sapiens, 2.39% in assay [6], 10.8% in assay [7] and -2.13% in assay [8].

Take `Cc1cncc(C(=O)N2Cc3ccccc3C3(CCN(C)CC3)C2)c1`: the Percent Effect was 0.817% in assay [1]; 1.3% in assay [2]; -5.76% in [3]; -4.38% in the assay with Trypanosoma cruzi; 4.05% in assay [4]; 3.09% in [5]. In addition, the Percent Effect in the assay filed under Homo sapiens was -17%; in assay [6], -2.63%; in assay [7], -15.4%; in assay [8], -3.41%.

Take `CCCN(C(=O)COC)c1nc2c(s1)CCc1c-2cnn1C`: the Percent Effect is 6.68% in assay [1]; 52% in assay [2]; 21% in [3]; -3.16% in the assay on Trypanosoma cruzi; 23.9% in assay [4]; 2.79% in assay [5]. In addition, the Percent Effect in the assay listed under Homo sapiens is 17.9%; in assay [6], -13.8%; in [7], -15%; in [8], -18.2%.

As for `Cc1c(O)oc(-c2ccc(Br)cc2)nc1=O`, the Percent Effect in assay [1] was -4.74%; in assay [2] it was -73.3%; in [3], -12.4%; in the assay with Trypanosoma cruzi it was 2.96%; in assay [4], -4.87%; in assay [5], 12.6%. For the same molecule, the Percent Effect is 12.7% in the assay listed under Homo sapiens, 3.17% in assay [6], 15% in [7] and -18.8% in [8].

As for `COCC1CN(Cc2ccsc2)Cc2nn(C)cc21` (stereo not given), the Percent Effect in assay [1] is -4.97%; in assay [2] it was 6.49%; in [3], -3.38%; in the assay on Trypanosoma cruzi, -7.11%; in assay [4], 2.83%; in assay [5] it was 20.9%. For the same molecule, the Percent Effect is 13.5% in the assay filed under Homo sapiens, 3.68% in assay [6], 0% in [7] and 2.62% in assay [8].

As to `O=C(NCCc1ccccc1)C1CCCN(c2ccc3nncn3n2)C1` (stereo not given), the Percent Effect in [1] was -3.44%; in assay [2] it was 2.7%; in [3], -1.4%; in the assay on Trypanosoma cruzi, -8.05%; in [4], 1.75%; in assay [5], 17.6%. Besides, the Percent Effect in the assay listed under Homo sapiens is -5.46%; in [6] it was 5.85%; in [7], 7.32%; in assay [8], -3.81%.

On to `O=C(NCc1cc[nH]n1)NCC(O)COc1cccc(F)c1` (stereo not given), for which the Percent Effect in [1] was -1.6%; in [2] it was 10.7%; in assay [3], -6.96%; in the assay with Trypanosoma cruzi it was -7.03%; in assay [4] it was -7.98%; in [5], 8.74%. Besides, the Percent Effect in the assay listed under Homo sapiens is 12.9%; in assay [6], -2.63%; in assay [7] it was 0%; in assay [8] it was -6.87%.

For the molecule `CCOc1ccc(Cl)c(C(=O)N(C)C)n1`, the Percent Effect in assay [1] is -2.43%; in assay [2], 15.4%; in assay [3], -11.2%; in the assay with Trypanosoma cruzi, -3.66%; in [4], 2.05%; in [5], 14.2%. The Percent Effect is 30.8% in the assay listed under Homo sapiens, 4.31% in assay [6], 13.2% in assay [7] and -2.78% in assay [8].

For the molecule `Cc1nc(C)n(CC2CN(CCCOc3ccccc3C)CCO2)n1` (stereo not given), the Percent Effect in assay [1] is -2.1%; in assay [2], -2.67%; in [3] it was -2.65%; with Trypanosoma cruzi, 1.61%; in [4], 2.66%; in [5], 0.763%. In addition, the Percent Effect in the assay listed under Homo sapiens was 7.57%; in assay [6], -0.526%; in assay [7] it was -7.69%; in assay [8] it was -5.97%.

With `Cc1cn2c(n1)CCC(NC(=O)c1c[nH]c(C)n1)C2` (stereo not given), the Percent Effect in assay [1] was -6.87%; in [2], -10.7%; in assay [3], 1.48%; in the assay on Trypanosoma cruzi, 3.61%; in [4], 0%; in assay [5], 10.9%. Besides, the Percent Effect in the assay filed under Homo sapiens is 17.2%; in assay [6] it was 3.68%; in assay [7], 7.69%; in assay [8] it was -13.6%.

As to `Cc1ccc(C(CNC(=O)NCc2cc[nH]n2)N2CCOCC2)o1` (stereo not given), the Percent Effect was -3.05% in assay [1]; 12.8% in assay [2]; -4.81% in [3]; -4.04% with Trypanosoma cruzi; 0.82% in assay [4]; 14.1% in assay [5]. For the same molecule, the Percent Effect in the assay listed under Homo sapiens is 24.3%; in assay [6] it was 2.39%; in [7] it was 10.8%; in [8], -3.31%.
